# Counter-ions that a name gives are not always drawn.
# What was measured:
# Assay in all cases: Euclidean distance of Cell Painting phenotypic profile (signed KS, 77 features) to DMSO centroid (dimensionless distance); 5 or 10 uM (library dependent); higher = stronger phenotypic change vs DMSO (phenoactivity)
# Conditions in all cases: 48 h
# 786-O = tested on: 786-O
# Outline: (§1)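 Phenoactivity is computed as Euclidean distance to the median vehicle profile. The profiles, drawn from 77 Harmony features scored as signed Kolmogorov-Smirnov statistics versus same-plate vehicle wells, were corrected for plate position, correlation-weighted and replicate-averaged at the top dose. Stained cells were imaged confocally at 20X (9 fields/well) after 48 h with library compounds at 10 or 5 uM, 0.1% DMSO final, in five cancer lines and a healthy fibroblast line.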
# A549 = tested on: A549
# Outline: as §1
# DU145 = tested on: DU145
# Outline: as §1
# FB = tested on: FB
# Outline: as §1
# HEPG2 = tested on: HEPG2
# Outline: as §1
# OVCAR4 = tested on: OVCAR4
# Outline: as §1
SMILES,Euclidean distance (786-O),Euclidean distance (A549),Euclidean distance (DU145),Euclidean distance (FB),Euclidean distance (HEPG2),Euclidean distance (OVCAR4)
COc1cc(N2CCC(N3CCN(C)CC3)CC2)ccc1Nc1ncc(Cl)c(Nc2ccccc2S(=O)(=O)C(C)C)n1,2.54,3.06,2.48,3.6,1.66,3.35
CC(C)(C)C(=O)Oc1ccc(S(=O)(=O)Nc2ccccc2C(=O)NCC(=O)O)cc1 [Sivelestat sodium tetrahydrate],0.925,0.568,1.32,1.57,0.892,1.28
CCC(=O)O[C@]1(C(=O)SCF)[C@H](C)C[C@H]2[C@@H]3C[C@H](F)C4=CC(=O)C=C[C@]4(C)[C@@]3(F)[C@@H](O)C[C@@]21C [Fluticasone propionate],1.77,2.26,2.6,1.83,0.813,1.61
OCCN1CCN(CCCN2c3ccccc3Sc3ccc(Cl)cc32)CC1 [Perphenazine],1.95,2.47,1.77,2.8,2.4,2.19
N[C@@H](Cc1cc(I)c(Oc2ccc(O)c(I)c2)c(I)c1)C(=O)O [Liothyronine Sodium],0.896,0.796,0.838,1.56,1.41,0.927
C=CCc1ccc(O)c(OC)c1 [Eugenol],0.982,1.21,0.897,0.958,0.497,1.51
CC(CNC(=O)c1cccnc1)NC(=O)c1cccnc1 (stereo unspecified) [Nicaraven],1.31,0.748,1,1,2.29,1.91
CC(=O)[C@H]1CC[C@H]2[C@@H]3C=CC4=CC(=O)CC[C@@]4(C)[C@@H]3CC[C@]12C [Dydrogesterone],0.672,0.859,0.732,1.15,1.01,0.899
O=C(OCC(O)CO)c1ccccc1Nc1ccnc2cc(Cl)ccc12 (stereo unspecified) [Glafenine HCl],1.07,0.79,0.824,1.52,0.968,1.04
CCN(CC)Cc1cc(Nc2ccnc3cc(Cl)ccc23)ccc1O [Amodiaquine],2.2,2.16,1.37,3.19,2.51,2.02
FC(F)(F)c1ccc(CNc2ccc(Cc3c[nH]c4ncc(Cl)cc34)cn2)cn1 [Pexidartinib (PLX3397)],1.31,1.41,1.04,1.53,2.18,1
CC[C@H](C)[C@H](NC(=O)[C@H](Cc1ccc(O)cc1)NC(=O)[C@@H](NC(=O)[C@H](CCCN=C(N)N)NC(=O)[C@@H](N)CC(=O)O)C(C)C)C(=O)N[C@@H](Cc1cnc[nH]1)C(=O)N1CCC[C@H]1C(=O)N[C@@H](Cc1ccccc1)C(=O)O [Angiotensin II human Acetate],1.66,0.986,0.817,1.24,0.532,0.985
NCCCCC(NC(=O)C1CCCN1C(=O)C1CSSCC(N)C(=O)NC(Cc2ccc(O)cc2)C(=O)NC(Cc2ccccc2)C(=O)NC(CCC(N)=O)C(=O)NC(CC(N)=O)C(=O)N1)C(=O)NCC(N)=O (stereo unspecified) [Lypressin Acetate],1.39,0.851,1.08,1.11,0.477,1.48
CCCCCC(=O)O[C@]1(C(C)=O)CC[C@H]2[C@@H]3CCC4=CC(=O)CC[C@]4(C)[C@H]3CC[C@@]21C [Hydroxyprogesterone caproate],0.774,1.41,2.27,1.18,0.603,0.921
CC(=O)NO [Acetohydroxamic acid],1.37,1.28,0.954,1.17,0.648,0.776
CCCC1CC(C(=O)NC(C(C)Cl)C2OC(SC)C(O)C(O)C2O)N(C)C1 (stereo unspecified) [Clindamycin alcoholate],1.37,0.413,1.04,0.986,1.01,1.02
CCCCC1=NC2(CCCC2)C(=O)N1Cc1ccc(-c2ccccc2S(=O)(=O)Nc2noc(C)c2C)c(COCC)c1,1.6,0.599,1.01,0.872,0.445,0.927
CC(C)(C)C(=O)OCOC(=O)[C@@H]1N2C(=O)[C@@H](/N=C/N3CCCCCC3)[C@H]2SC1(C)C [Pivmecillinam hydrochloride],1.23,1.69,0.728,0.994,0.59,1.14
CC1(C)NC(=O)N(c2ccc([N+](=O)[O-])c(C(F)(F)F)c2)C1=O [Nilutamide],0.81,0.753,1.03,0.9,0.474,0.959
CC(C)(C)NC[C@H](O)c1ccc(O)c(CO)c1 [levalbuterol tartrate],0.685,0.326,0.582,0.969,0.566,0.907
COc1ccc(C(=O)NCc2ccc(OCCN(C)C)cc2)cc1OC [Itopride hydrochloride],1.63,0.807,0.903,0.871,1.09,0.695
COc1ccc(S(=O)(=O)Nc2cccnc2Nc2ccc(O)cc2)cc1,2.73,2.61,3.18,2.99,3.33,3.12
Nc1ccn([C@@H]2O[C@H](CO)[C@@H](O)C2(F)F)c(=O)n1 [Gemcitabine],2.58,2.74,3.26,2.91,2.74,2.98

SMILES,Euclidean distance (786-O),Euclidean distance (A549),Euclidean distance (DU145),Euclidean distance (FB),Euclidean distance (HEPG2),Euclidean distance (OVCAR4)
C[C@@H](O)[C@H]1C(=O)N2C(C(=O)[O-])=C(SC3Cn4cnc[n+]4C3)[C@H](C)[C@H]12 (stereo partly specified) [Biapenem],1.35,0.934,1.14,1.22,1.02,0.838
CCn1cc(C(=O)O)c(=O)c2cnc(N3CCCC3)nc21 [Piromidic Acid],1.37,0.767,0.647,0.879,0.512,1.02
C[C@H](NCc1ccc(OCc2cccc(F)c2)cc1)C(N)=O [Safinamide Mesylate],0.672,0.63,0.559,0.645,0.55,1.14
CC(C)NC[C@@H](O)COc1ccc(CC(N)=O)cc1 [(R)-(+)-Atenolol HCl],0.631,0.523,0.486,0.716,0.626,0.511
Cc1c(-c2ccc(-c3ccccc3F)cc2)nc2ccc(F)cc2c1C(=O)O [Brequinar],1.61,1.46,0.974,0.698,1.44,1.45
COc1ccc(Cl)cc1C(=O)NCCc1ccc(S(=O)(=O)NC(=O)NC2CCCCC2)cc1 [Glyburide],1.1,0.731,1.49,1.27,2.08,1.32
CCNC(=O)CCC/C=C\C[C@@H]1[C@@H](/C=C/[C@@H](O)CCc2ccccc2)[C@H](O)C[C@@H]1O [Bimatoprost],1.63,1.42,0.906,1.4,0.869,1.27
COc1cc2c(cc1-c1c(C)noc1C)ncc1[nH]c(=O)n([C@H](C)c3ccccn3)c12,2.62,2.24,1.84,3.75,1.77,2.03
CC(C)C[C@H](NC(=O)[C@H](CCc1ccccc1)NC(=O)CN1CCOCC1)C(=O)N[C@@H](Cc1ccccc1)C(=O)N[C@@H](CC(C)C)C(=O)[C@@]1(C)CO1 [Carfilzomib (PR-171)],5.78,4.54,5.77,0.729,4.79,5.41
COc1nccnc1NS(=O)(=O)c1ccc(N)cc1 [Sulfalene(SMPZ)],0.789,1.44,1.18,1.41,0.406,0.917
CC(=O)CC/C=C(\C)CC/C=C(\C)CC/C=C(\C)CCC=C(C)C [Teprenone],1.06,0.693,0.749,1.12,1.1,1.23
O=C1C(N(CO)C(=O)NCO)N(CO)C(=O)N1CO (stereo unspecified) [Diazolidinyl urea],0.723,0.505,1.01,0.783,0.465,0.927
CN1CC[C@H](c2c(O)cc(O)c3c(=O)cc(-c4ccccc4Cl)oc23)[C@H](O)C1 [Flavopiridol HCl],3.1,3.15,3.43,3.29,2.41,3.45
Fc1ccc([C@@H]2CCNC[C@H]2COc2ccc3c(c2)OCO3)cc1 [Paroxetine mesylate],1.64,1.28,1.89,1.62,2.59,1.52
N.N.O=C([O-])C[O-].[Pt+2] [Nedaplatin],3.19,2.86,4.02,3.24,2.92,2.99
Cc1cccc(-c2[nH]c(CNc3ccccc3F)nc2-c2ccc3ncnn3c2)n1 [Vactosertib ?(TEW-7197)],1.71,1.61,1.41,1.83,1.26,1.5
OC(CCN1CCCC1)(c1ccccc1)C1CCCCC1 (stereo unspecified) [Procyclidine HCl],0.828,0.891,0.562,1.87,1.33,0.869
CC(C)CC(=O)Nc1cncc(-c2ccc3[nH]nc(-c4nc5cncc(-c6cccc(F)c6)c5[nH]4)c3c2)c1,5.07,2.79,4.73,4.58,4.73,3.42
O=C(O)Cc1ccccc1Nc1c(Cl)cccc1Cl [Diclofenac acid],0.971,0.349,2.62,0.749,0.668,0.711
COC(=O)c1cc(OC)c2c(c1-c1c(C(=O)OC)cc(OC)c3c1OCO3)OCO2 [Bifendate],1.36,1.51,0.627,1.22,0.392,1.35
COc1ccccc1OCC(O)CN1CCN(CC(=O)Nc2c(C)cccc2C)CC1 (stereo unspecified) [Ranolazine],1.2,0.699,0.507,0.669,1.08,1.09
CNC[C@H](O)c1ccc(O)c(O)c1 [Epinephrine bitartrate],0.553,0.655,0.818,0.827,0.637,0.577
Nc1nc(OCc2cc(Br)cs2)c2[nH]cnc2n1 [Lomeguatrib],1.07,1.13,1.15,1.29,0.861,1.04
